Test results taken from ChEMBL document CHEMBL3988442, “University of Dundee, Small-Polar-MMV Screening Library” (2021).
About 950 (1.4%) of roughly 69,000 compounds showed an effect of 50% or more. The full list was thinned out, with strong results kept by preference.

system: Mycobacterium tuberculosis; assay: Cornell M. t heat shock assay; assay type: functional, organism-based; parameters: dose or concentration left out as unconfirmed; note: in the data most compounds retested in dose-response had high values

SMILES	Percent Effect [%]
O=C(O)C(F)(F)F.O=C(O)C(F)(F)F.O=C(c1ccnnc1)N1C[C@@H]2OCCN(CCN3CCCC3)[C@@H]2C1	-5.03
O=C(O)C(F)(F)F.O=C([C@H]1C[C@H]2OCC[C@H]2N(CCc2ccccc2)C1)N1CCCO1	-5.073
CN(CCc1ccccn1)S(=O)(=O)N1CCCC1c1ccco1 (centres undefined)	16.77
NCC1CCC2(CCN(C(=O)c3ccccn3)CC2)CO1.O=C(O)C(F)(F)F.O=C(O)C(F)(F)F (centres undefined)	3.829
C[C@H](NC(=O)OC(C)(C)C)c1nnc(S(=O)(=O)Cc2cccc(F)c2)o1	-6.703
COCC(=O)N1CCCn2c(CN3CCOCC3)nnc2C1.O=C(O)C(F)(F)F	-20.35
Cc1cc(C(=O)N2CCc3nc(C4CCCCN4)ncc3C2)cs1.Cl (centres undefined)	-19.38
Cc1nc(CN2CCCCC2Cn2cccn2)nc2ccccc12 (centres undefined)	49.4
O[C@@H]1CN(CC2=Cc3cc(Cl)ccc3OC2)CC[C@H]1N1CCCCCC1	85.47
Cc1nc(C)n(CC2CCCN2Cc2nc3ccccc3nc2C)n1 (centres undefined)	-3.804
Cc1cc(C(=O)NC2CCN(CC(N)=O)CC2)nn1C(C)(C)C	61.29
Cc1ccc(C(=O)N2[C@@H]3CC[C@H]2CN(C)C(=O)C3)c(=O)[nH]1	-6.73
Cc1cc(Nc2ccccn2)nc(C2CCCN(CCO)C2)n1.O=CO (centres undefined)	-14.49
CC(=O)N1Cc2ccnn2CC(C(=O)NCc2cccnc2)C1.O=C(O)C(F)(F)F (centres undefined)	37.04
CC[C@@H]1N(Cc2ccco2)CCC[C@]12CCC(=O)N2C.O=C(O)C(F)(F)F	-19.47
CCc1[nH]c2c(CNc3cc(C)nc(NC)n3)cc(C)cc2c1C	100.4
Cc1ccc(N2CC[C@H]3O[C@H](C(=O)NCc4ccco4)CC[C@H]32)nn1.O=C(O)C(F)(F)F	-36.19
CC(C)c1cc2c(s1)NC(c1ccccc1)NC2=O (centres undefined)	16.99
Cc1ccc2c(c1)CN(C(=O)c1ccncc1)C(CN(C)C)CO2.Cl (centres undefined)	-12.12
CCc1ccc(CN2C[C@H](OC)[C@H]3COC[C@H]32)o1.O=C(O)C(F)(F)F	46.3
Cc1[nH]/c(=N/C(=O)Cn2nc(N3CCOCC3)ccc2=O)sc1C	-6.271
CCn1nc(C)cc1C(=O)N1C[C@H]2CCC[C@@]2(COc2ccccn2)C1.O=C(O)C(F)(F)F	-22.73

SMILES	Percent Effect [%]
O=C(CCC1CCCO1)NCCCO (centres undefined)	-7.133
O=C(O)C(F)(F)F.O=C(O)C(F)(F)F.c1cncc(-c2ncnc3c2CCN(Cc2cccs2)CC3)c1	-18.81
O=C(O)C(F)(F)F.O=C(O)c1c(-c2cccnc2)ncc2c1CCN(CC1CCOC1)C2 (centres undefined)	-9.377
O=C(CCc1ccccc1)C1CCCN(Cc2cncn2C2CC2)C1 (centres undefined)	5.776
CCO[C@@H]1CC[C@H]2[C@H]1OCCN2Cc1ccoc1.O=C(O)C(F)(F)F	1.857
COc1ccccc1Cc1cncc(N2CC(C(=O)O)C2)n1.Cl	2.257
Cn1ccnc1CN1CCC2(CC1)COC2.O=C(O)C(F)(F)F	6.701
c1cnnc(N2CCCC2CNCc2nc(C3CC3)no2)c1 (centres undefined)	52.74
CC(C)Oc1ccc(CN2CCC(Cc3nnc(CO)n3C)CC2)cc1	-21.53
CCCNC(=O)CCNc1cncc(-n2nc(C)cc2C)n1	-16.72
CN(Cc1cn2c(n1)CN(c1ncc(F)cn1)CC2)Cc1ccco1.O=C(O)C(F)(F)F.O=C(O)C(F)(F)F	8.494
CCc1ccc(CN2Cc3nccn3CC(Cn3cncn3)C2)o1.O=C(O)C(F)(F)F (centres undefined)	0.4246
O=C(O)C(F)(F)F.O=C(O)C(F)(F)F.O=C1NC2(CCN(Cc3cccs3)CC2)CC1c1ccncc1 (centres undefined)	-33.96
O=C(CSCC1CC1)N1CCCC(c2nccn2Cc2ccncc2)C1 (centres undefined)	27.98
NC(=O)N1CCC2(CCN(C(=O)c3cccnc3)CC2)C1.O=C(O)C(F)(F)F	-5.676
COc1ccncc1NCc1ccsc1	-12.4
Cc1nc(CN2C(=O)C[C@H]3[C@H]2CCN3C2CCOC2)cs1.O=C(O)C(F)(F)F (some centres undefined)	-20.37
CC(C)C[C@H](N)c1nnc(SCC(=O)Nc2ccc(Br)cc2)o1.Cl	9.958
CCn1c(CN(C)Cc2csc(C)n2)nc2cc(F)ccc21	69.38
OC(CN1CCN(CC2CCCCC2)CC1)c1ccccc1 (centres undefined)	50.33
CCN(Cc1noc(C)n1)C(=O)CC1C(=O)NCCN1CC(C)(C)C (centres undefined)	-17.37
O=C(CN1CCCC1Cn1cncn1)Nc1cccnc1 (centres undefined)	62.16

SMILES	Percent Effect [%]
FC(F)(F)c1ccc(-c2noc3c2CN(CC2CCCO2)CC3)cc1 (centres undefined)	46.47
O=C(NC1(c2nccs2)CCCC1)c1cc(C2CC2)on1	7.107
Cc1cccc(CN2C(=O)CCC23CCN(C(=O)c2ccco2)CC3)n1.O=C(O)C(F)(F)F	-22.73
Cn1cc(N2CCC3(CCCN(Cc4ccc(F)cc4)C3)C2=O)cn1.O=C(O)C(F)(F)F (centres undefined)	-14.44
CC1(c2ccccc2)CCCN(Cc2cncn2C2CC2)C1 (centres undefined)	105.6
NCCc1c(-c2ccccc2)[nH][nH]c1=O.O=C(O)C(=O)O	-25.01
COCCN(CCc1ccccc1)Cc1nc2c(cnn2C)c(=O)[nH]1	50.74
Cn1c(CNc2c(F)cccc2-n2cccn2)cc(=O)n(C)c1=O	6.656
Cc1nc(N)cc(N2CCCC(COc3cccc(F)c3)C2)n1 (centres undefined)	95.51
CC(C)c1nn(C)c(Cl)c1CNCc1ccc2c(c1)OCO2.Cl	15.25
CC(C)N1Cc2c(C(=O)N3CCOCC3)nn(C)c2C1.O=C(O)C(F)(F)F.O=C(O)C(F)(F)F	-12.04
COc1ncc(-c2cc(NC3CCCC3)nc3[nH]ccc23)c(OC)n1	102
Cc1cnn(CC2CCCN2Cc2nc(C)c3ccccc3n2)c1 (centres undefined)	101.6
Cc1nc[nH]c1CN1C[C@@H]2CC[C@H](C1)N(C(=O)c1cnn(C)c1)C2	-6.364
COc1ccccc1NC(=O)N1CCCC1c1ccco1 (centres undefined)	40.09
CC(C)n1cnc2ccc(NC(=O)CCCn3cccn3)cc2c1=O	-15.69
Cc1cnn(CCNCc2csc(-c3ccco3)n2)c1	52.61
Cc1nc(C2CCCN2Cc2nccn2CC(F)(F)F)no1 (centres undefined)	-9.202
CCOc1cccc2c1OCC(=O)N(c1ccc3c(c1)OCO3)C2	-8.154
Cc1nn(C)c(C)c1C1CCCN1Cc1nc(N)c2ccccc2n1 (centres undefined)	-13.27
